Reference: PubChem BioAssay (EPA / NIEHS)
Inconclusive results are not listed. The source made the active and inactive calls. How the source made its calls, unless noted: active means hit-call score of the fitted dose curve at least 0.9, where 1 is the maximum; inconclusive means response in the unintended direction; inactive means score below 0.9.

Columns and labels:
[1] = Tanguay_ZF_120hpf_YSE_legacy: (Legacy) Oregon State University Tanguay Lab 120 Hour Post-fertilization zebrafish Assay for Yolk Sac Edema (AID 2283634)
Procedure, shortened: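 Dechorionate (pronase, 4 hpf) → place one 6 hpf embryo per well → static compound exposure, sealed and foil-covered, 28C, to 120 hpf → record yolk sac edema as present or absent. Final DMSO 0.64%.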

[2] = Tanguay_ZF_120hpf_AXIS_legacy: (Legacy) Oregon State University Tanguay Lab 120 Hour Post-fertilization zebrafish Assay for Body Axis Malformation (AID 2283635)
Procedure, shortened: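 Chorion is removed with pronase at 4 hpf, then single 6 hpf embryos are dosed (final DMSO 0.64%) and held statically at 28C in sealed, foil-covered plates. At 120 hpf body axis malformation is recorded as present or absent.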

[3] = Tanguay_ZF_120hpf_EYE_legacy: (Legacy) Oregon State University Tanguay Lab 120 Hour Post-fertilization zebrafish Assay for Eye Malformation (AID 2283636)
Procedure, shortened: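 Binary brightfield scoring of eye defects at 120 hpf after static exposure from 6 hpf of single pronase-dechorionated wild-type embryos (28C, 0.64% DMSO). Non-mortality endpoints omitted where embryos died; fit vs DMSO.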

[4] = Tanguay_ZF_120hpf_SNOU_legacy: (Legacy) Oregon State University Tanguay Lab 120 Hour Post-fertilization zebrafish Assay for Snout Malformation (AID 2283637)
Procedure, shortened: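 Binary snout-malformation call at 120 hpf in wild-type 5D embryos, chorion removed by pronase, under static exposure from 6 hpf at 28C (0.64% DMSO). Embryos dying by 24 or 120 hpf excluded.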

[5] = Tanguay_ZF_120hpf_JAW_legacy: (Legacy) Oregon State University Tanguay Lab 120 Hour Post-fertilization zebrafish Assay for Jaw Malformation (AID 2283638)
Procedure, shortened: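 Steps: dechorionate 4 hpf embryos (pronase); plate 1/well at 6 hpf; add test chemical, 0.64% DMSO final; seal, cover, hold at 28C statically to 120 hpf; score jaw defect presence/absence microscopically. Dead embryos not scored.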

[6] = Tanguay_ZF_120hpf_OTIC_legacy: (Legacy) Oregon State University Tanguay Lab 120 Hour Post-fertilization zebrafish Assay for Otic Vesicle Malformation (AID 2283639)
Procedure, shortened: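 Wild-type zebrafish larvae, whole-embryo exposure from early stage to 120 hpf at 28C. Binary brightfield scoring of otic vesicle morphology, fitted in the positive direction against the DMSO baseline.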

[7] = Tanguay_ZF_120hpf_BRAI_legacy: (Legacy) Oregon State University Tanguay Lab 120 Hour Post-fertilization zebrafish Assay for Brain Malformation (AID 2283641)
Procedure, shortened: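 Wild-type 5D larvae, static waterborne exposure to 120 hpf, 28C, 0.64% v/v DMSO. Brightfield scoring of brain defects, binary; dead embryos excluded. Positive ctrl 5uM trimethyltin chloride.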

[8] = Tanguay_ZF_120hpf_PFIN_legacy: (Legacy) Oregon State University Tanguay Lab 120 Hour Post-fertilization zebrafish Assay for Pectoral Fin Malformation (AID 2283648);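 further: each larva judged yes or no for fin defect by brightfield with dead larvae skipped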
Procedure, shortened: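 Pectoral fin malformation was recorded as a binary endpoint at 120 hpf in wild-type Tropical 5D larvae, which had been dechorionated and exposed statically from 6 hpf at 28C in 0.64% DMSO. Dead embryos were excluded.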

[9] = Tanguay_ZF_120hpf_CFIN_legacy: (Legacy) Oregon State University Tanguay Lab 120 Hour Post-fertilization zebrafish Assay for Caudal Fin Malformation (AID 2283649)
Procedure, shortened: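 Binary presence or absence of caudal fin malformation at 120 hpf, read by brightfield microscopy, with DMSO as baseline. Larvae came from 5D wild-type embryos exposed statically from 6 hpf at 28C after pronase dechorionation.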

[10] = Tanguay_ZF_120hpf_PIG_legacy: (Legacy) Oregon State University Tanguay Lab 120 Hour Post-fertilization zebrafish Assay for Pigmentation Malformation (AID 2283650)
Procedure, shortened: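 Pigment malformation recorded as a binary call at 120 hpf in zebrafish (Tropical 5D) exposed singly from 6 hpf after pronase dechorionation. Static, sealed, 28C exposure, 0.64% DMSO; mortality excludes scoring; positive-direction fit against DMSO.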

[11] = Tanguay_ZF_120hpf_CIRC_legacy: (Legacy) Oregon State University Tanguay Lab 120 Hour Post-fertilization zebrafish Assay for Circulatory Malformation (AID 2283651)
Procedure, shortened: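 Binary circulatory-malformation call at 120 hpf via brightfield imaging, relative to DMSO controls. Embryos (5D strain, chorion removed) received static, light-shielded exposure at 28C.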

[12] = Tanguay_ZF_120hpf_TRUN_legacy: (Legacy) Oregon State University Tanguay Lab 120 Hour Post-fertilization zebrafish Assay for Truncated Body (AID 2283655)
Procedure, shortened: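 Truncated body is recorded as a binary endpoint at 120 hpf by brightfield imaging of wild-type 5D larvae. Exposure runs statically from 6 hpf at 28C with 0.64% DMSO; embryos dying earlier are not scored.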

[13] = Tanguay_ZF_120hpf_NC_legacy: (Legacy) Oregon State University Tanguay Lab 120 Hour Post-fertilization zebrafish Assay for Notochord and Tail Malformation (AID 2283656)
Procedure, shortened: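 Binary notochord-distortion calls, made by brightfield inspection, form the read-out; activity is fitted in the positive direction against DMSO. Exposure ran statically from 6 to 120 hpf at 28C with 0.64% DMSO.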

[14] = Tanguay_ZF_120hpf_TR_legacy: (Legacy) Oregon State University Tanguay Lab 120 Hour Post-fertilization zebrafish Assay for Touch Response (AID 2283667)
Procedure, shortened: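 Binary touch-response endpoint in larvae at 120 hpf after static waterborne exposure from embryo stage (28°C, 0.64% DMSO vehicle, 5 uM trimethyltin chloride as positive control); embryos dead at 24 or 120 hpf excluded; fitted as gain versus DMSO.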

[15] = STM_H9_OrnithineISnorm_perc: Stemina devTOX quickPredict H9 human embryonic stem cell (hESC)-based Assay for Ornithine (ORN) Metabolite Biomarker, Normalized (AID 2283712; active means hit-call score of the fitted dose curve at least 0.9, where 1 is the maximum; inactive means score below 0.9;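 further: ornithine released into spent medium during last day measured by mass spectrometry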)
Procedure, shortened: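 Metabolite endpoint from spent media of pluripotent H9 cells treated 72 h with daily re-feeding; ornithine measured by UPLC-HRMS against its 13C spike-in and referenced to the median 0.1% DMSO vehicle response.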

[16] = STM_H9_CystineISnorm_perc: Stemina devTOX quickPredict H9 human embryonic stem cell (hESC)-based Assay for Cystine (CYSS) Metabolite Biomarker, Normalized (AID 2283713; active means hit-call score of the fitted dose curve at least 0.9, where 1 is the maximum; inactive means score below 0.9)
Procedure, shortened: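 Normalized cystine level in conditioned medium from the final 24h of a 72h treatment of pluripotent H9 cells (daily media and compound renewal). Quantified by UPLC-HRMS with C13-labeled internal standard; scaled to median of 0.1% DMSO vehicle wells.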

[17] = STM_H9_OrnCyssISnorm_ratio: Stemina devTOX quickPredict H9 human embryonic stem cell (hESC)-based Assay for Ornithine (ORN):Cystine (CYSS) Ratio (AID 2283714)
Procedure, shortened: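 Ratio of internal-standard-normalized ornithine to cystine, measured by UPLC-HRMS in spent media from the last 24 h. H9 cells kept pluripotent, dosed 72 h with daily media and compound renewal; DMSO 0.1% serves as baseline.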

[18] = Tanguay_ZF_120hpf_ActivityScore_legacy: (Legacy) Oregon State University Tanguay Lab 120 Hour Post-fertilization zebrafish Assay Score for Activity (AID 2283742)
Procedure, shortened: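 Binary scoring of mortality and morphology by brightfield at 24 and 120 hpf, summarised into one activity score from 18 components relative to DMSO. Wild-type Tropical 5D zebrafish, chorion removed at 4 hpf, static exposure 6–120 hpf, 28 °C.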

Measured: AC50

c1cc[n+]2c(c1)-c1cccc[n+]1CC2
active: [15] 8.35 µM | [16] 1.7 µM | [17] 2.36 µM
inactive: all other assays above
